Measured values reported in PubChem BioAssay AID1906 (The Scripps Research Institute Molecular Screening Center, 2009).
Hit rate of the full screen: of about 300,000 compounds, about 1,500 (0.5%) were called active. The list comes from a sample in which actives are over-represented; it also holds similar structures and randomly drawn compounds. Values without a mark were called inactive.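 How the source made its calls: active means inhibition above the mean of all tested compounds plus 3 SD, set per screening campaign (cut at about 17% in these data); inactive means the rest.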

system: cathepsin L1 (Fasciola hepatica); assay: Fasciola hepatica cathepsin L1 inhibitors, primary screen, counter-screen for PFM18AAP inhibitor project, biochemical, QFRET, fluorogenic peptide substrate (AID 1906);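 further: 0% = plate median of test compound wells and 100% = 1 µM Z-Phe-Ala-diazomethylketone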; conditions: recombinant F. hepatica cathepsin L1, Z-Leu-Arg-MCA fluorescence; at 5.96 µM; active compounds read high

Row | SMILES | inhibition
1 | N#C/C(=C\c1ccccc1)c1n[nH]c(Cn2cncn2)n1 | 3.03%
2 | COc1ccc(S(=O)(=O)N2CCOC2CNC(=O)C(=O)NCc2ccncc2)cc1C (configuration not stated) | -2.32%
3 | COc1ccc(CCNS(=O)(=O)c2cn(C)nc2C)cc1 | -5.7%
4 | CCCCCNC(=O)C1c2ccccc2Oc2ccccc21 | -9%
5 | CCC(NC(=O)c1ccccc1NC(=O)c1ccccc1)C(=O)NNC(=O)CSc1nc2ccccc2o1 (configuration not stated) | 31.7% (active)
6 | CCOC(=O)C1=C(O)/C(=C/c2cc(C)n(-c3ccccc3)c2C)N=C1C | -0.93%
7 | CS(=O)(=O)c1ccc(Cl)c(NC(=O)COC(=O)c2ncc(Cl)c(Cl)c2Cl)c1 | -5.36%
8 | C#CCOCCOCCOCCNc1nc(N2CCN(C(=O)C([C@@H](C)CC)n3cc(C(N)COC(=O)C(F)(F)F)nn3)CC2)nc(N2CCN(C(=O)[C@H](Cc3ccc(O)cc3)n3cc(C(N)[C@H](C)CC)nn3)CC2)n1 (some centres not stated) | -2.06%
9 | COc1ccc(C(C)NC(=O)C23CC4CC(CC(C4)C2)C3)cc1 (configuration not stated) | -3.76%
10 | O=C(CN1CCN(S(=O)(=O)c2ccc(F)cc2)CC1)NC1CC1 | 0.44%
11 | O=C(Nc1cccnc1Oc1ncnc2cc(Cl)ccc12)c1ccc(F)cc1 | 19.2% (active)
12 | [2H]C(CCOS(N)(=O)=O)c1ccccc1 (configuration not stated) | 1.8%
13 | O=C(Nc1ccc(-c2nnc(-c3ccccc3)o2)cc1)C1CCCO1 (configuration not stated) | 0.12%
14 | O=C(Nc1cc2c3c(c1)CC(=O)N3CCC2)c1ccccc1F | -1.43%
15 | O=C(N/N=C/c1ccc([N+](=O)[O-])o1)c1cn(-c2ccccc2)nc1-c1ccc(F)cc1 | 1.54%
16 | Cc1cc(C)c(C#N)c(SCC(=O)Nc2ccccc2)n1 | 39.5% (active)
17 | CC(N=Cc1nc(-c2ccccc2)oc1O)c1ccccc1 (configuration not stated) | 1.73%
18 | CC(C)C[C@H](NC(=O)[C@@H]1O[C@H]1C(=O)O)C(=O)NCCCCN=C(N)N | 112% (active)
19 | O=c1c2ccccc2cnn1Cc1n[nH]c(=S)n1-c1ccccc1F | -4.23%
20 | CCOC(=O)Cc1ncccc1C(=O)Nc1ccc(OC(F)(F)F)cc1 | 2.95%
21 | CCN(Cc1ccccc1)C(=O)Cc1ccc(OC)c(S(=O)(=O)N2CCOCC2)c1 | -0.92%
22 | Cc1cccc2nc(CNc3ccc(F)cc3)cn12 | -0.43%
23 | COc1ccc(CCNC(=O)CN2C(=O)CCSc3ccccc32)c(OC)c1 | -0.1%
24 | CCOc1cc(NC(=O)CCl)c(OCC)cc1NC(C)=O | 83.7% (active)

Row | SMILES | inhibition
25 | Cc1cc(C)cc(OCc2nnc(SCC(=O)Nc3ccccc3)o2)c1 | 2.58%
26 | CNC(=O)c1c(NC(NC(=O)c2ccco2)C(=O)c2ccc(Cl)cc2)sc2c1CCCC2 (configuration not stated) | 1.81%
27 | Cc1ccc(N(C(=O)c2snc(C(N)=O)c2N)C(C(=O)NCC2CCCO2)c2c[nH]c3ccccc23)cc1 (configuration not stated) | -0.55%
28 | COc1ccc(CNC(=O)C2(CC3CC(c4ccccc4)=NO3)CCN(C(=O)c3cccc(O)c3)CC2)cc1 (configuration not stated) | -1.66%
29 | CCOc1ccc2nc(/N=C/c3nc(-c4ccccc4)oc3O)sc2c1 | 5.43%
30 | OCCNc1nc(Nc2ccc(Cl)c(Cl)c2)nc2ccccc12 | 2.53%
31 | O=C(CSc1nc2ccccc2o1)N/N=C/c1ccccc1C(=O)O | -1.26%
32 | Cc1oc2c(c1C(=O)N1CCOCC1)C(=O)c1ccccc1C2=O | 18.4% (active)
33 | CCOCCCNc1c(CC)c(C)c(C#N)c2nc3ccccc3n12 | 2.01%
34 | COc1cc2ccccc2cc1C(=O)N(CCN(C)C)c1nc2c(F)cccc2s1 | 3.44%
35 | O=C(Cc1ccccc1Cl)N1CCOCC1 | -0.12%
36 | COc1ccc(Cl)cc1C(=O)NCc1cn(C)nc1C | -1.11%
37 | CCn1ccnc1CN(C)Cc1nc(-c2ccc3c(c2)OCO3)no1 | -4.87%
38 | Cc1cc(=O)[nH]c2nnnn12 | 0.51%
39 | O=C(CSc1nc2ccccc2[nH]1)Nc1nc(-c2ccccc2)c(-c2ccccc2)o1 | 17.5% (active)
40 | CCC(C)NC(=O)c1cc(Cl)ccc1OC (configuration not stated) | 0.5%
41 | O=C1C(Cl)=C(N2CCOCC2)C(=O)N1c1ccccc1 | 42.9% (active)
42 | COc1ccc(NC(=O)COC(=O)CNC(=O)C2CCCCC2)cc1 | 32.3% (active)
43 | O=C(O)CSCC(=O)Nc1ccc(C(F)(F)F)cc1 | -1.45%
44 | Cc1cc(NC(=O)CCC(=O)N(Cc2ccccc2)C(C(=O)NC2CCCC2)c2ccc(C)o2)no1 (configuration not stated) | 29.5% (active)
45 | O=C(c1ccc(F)cc1)N1CCCC(C(=O)N2CCCCC2)C1 (configuration not stated) | -2.4%
46 | CCSc1nsc(NC(=O)Nc2ccccc2OC)n1 | -2.36%
47 | O=C(Nc1cccc2cccnc12)c1cccc(Cl)c1 | 5.74%
